Measured values reported in PMC6579518.

These substances were tested against Large ribosomal subunit protein eL14A (UniProt P36105) (assay: cross-link between two proteins; cross-linking mass spectrometry).
Large ribosomal subunit protein eL14A, sequence (P36105 whole entry): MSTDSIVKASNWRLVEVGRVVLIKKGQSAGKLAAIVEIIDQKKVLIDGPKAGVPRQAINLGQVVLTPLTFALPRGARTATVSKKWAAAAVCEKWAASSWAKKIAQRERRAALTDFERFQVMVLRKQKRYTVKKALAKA

Large ribosomal subunit protein uL13B, P26785, sequence (P26785 whole entry): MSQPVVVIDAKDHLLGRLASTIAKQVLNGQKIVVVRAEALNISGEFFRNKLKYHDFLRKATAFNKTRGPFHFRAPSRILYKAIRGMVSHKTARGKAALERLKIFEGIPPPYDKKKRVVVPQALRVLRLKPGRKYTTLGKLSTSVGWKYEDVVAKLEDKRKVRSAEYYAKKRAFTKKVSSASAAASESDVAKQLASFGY
Large ribosomal subunit protein uL13A, P26784, sequence (P26784 whole entry): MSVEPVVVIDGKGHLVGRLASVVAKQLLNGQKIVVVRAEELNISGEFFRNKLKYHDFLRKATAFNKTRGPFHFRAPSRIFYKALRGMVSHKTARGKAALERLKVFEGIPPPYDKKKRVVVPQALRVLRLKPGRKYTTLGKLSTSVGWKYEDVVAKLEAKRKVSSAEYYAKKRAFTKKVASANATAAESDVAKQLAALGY
Large ribosomal subunit protein eL32, P38061, sequence (P38061 whole entry): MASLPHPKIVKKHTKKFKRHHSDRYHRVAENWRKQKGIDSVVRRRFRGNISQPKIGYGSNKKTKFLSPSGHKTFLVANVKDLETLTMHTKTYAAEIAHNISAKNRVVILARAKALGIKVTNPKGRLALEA

Listed as a hit, yes:
Large ribosomal subunit protein uL13A, P26784
Large ribosomal subunit protein uL13B, P26785
Large ribosomal subunit protein uL30A, P05737

These substances were tested against Ribosome biogenesis protein ALB1 (UniProt P47019) in the same assay as above.
Ribosome biogenesis protein ALB1, sequence (P47019 whole entry): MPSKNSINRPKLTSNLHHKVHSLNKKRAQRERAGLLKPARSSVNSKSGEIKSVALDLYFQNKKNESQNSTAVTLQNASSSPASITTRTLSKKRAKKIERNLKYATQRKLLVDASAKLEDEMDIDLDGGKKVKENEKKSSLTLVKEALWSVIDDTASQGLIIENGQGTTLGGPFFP

Listed as a hit, yes:
Large ribosomal subunit protein uL24A, P05743
Large ribosomal subunit protein eL6B, P05739
Large ribosomal subunit protein eL32, P38061
